Screens deposited in PubChem BioAssay by National Center for Advancing Translational Sciences (NCATS).
BAZ2B inh: qHTS Assay for Inhibitors of BAZ2B; Bromodomain adjacent to zinc finger domain protein 2B (Homo sapiens), Q9UIF8; AlphaScreen BAZ2B-H3K14Ac peptide displacement; Potency, µM (series often up to 114 µM), without a hit: top-dose activity change, negative = inhibition, actives largely listed as inhibitors; actives 4.4% (n = 360,000); AID 504333, 2011; also: potency is read from the fitted curve at half-maximal effect; % is scaled to controls: 0 for no effect and ±100 for the full control effect; nearly all actives have a fitted effect of over 60% in size
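Multi-concentration screen (max 110 uM) measuring displacement of acetylated histone H3 peptide from BAZ2B by AlphaScreen, using 50 nM protein, 50 nM peptide and 10 ug/mL streptavidin donor plus Ni-chelate acceptor beads.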
PLK1 PBD block: qHTS for Inhibitors of PLK1-PDB (polo-like kinase 1 - polo-box domain): Primary Screen; actives 2.8% (n = 360,000); Potency, µM, without a hit: max response, negative = inhibition, most hits filed as inhibitors; AID 720504, 2013; Serine/threonine-protein kinase PLK1 (Homo sapiens), P53350; Plk1 PBD binding of FITC phosphopeptide, fluorescence polarization; also: potency is read from the fitted curve at half-maximal effect; series mostly up to about 57 µM; % is scaled to controls: 0 for no effect and ±100 for the full control effect; nearly all actives have a fitted effect of over 65% in size
Target sequence (P53350 whole entry, looked up, the tested form may be a part): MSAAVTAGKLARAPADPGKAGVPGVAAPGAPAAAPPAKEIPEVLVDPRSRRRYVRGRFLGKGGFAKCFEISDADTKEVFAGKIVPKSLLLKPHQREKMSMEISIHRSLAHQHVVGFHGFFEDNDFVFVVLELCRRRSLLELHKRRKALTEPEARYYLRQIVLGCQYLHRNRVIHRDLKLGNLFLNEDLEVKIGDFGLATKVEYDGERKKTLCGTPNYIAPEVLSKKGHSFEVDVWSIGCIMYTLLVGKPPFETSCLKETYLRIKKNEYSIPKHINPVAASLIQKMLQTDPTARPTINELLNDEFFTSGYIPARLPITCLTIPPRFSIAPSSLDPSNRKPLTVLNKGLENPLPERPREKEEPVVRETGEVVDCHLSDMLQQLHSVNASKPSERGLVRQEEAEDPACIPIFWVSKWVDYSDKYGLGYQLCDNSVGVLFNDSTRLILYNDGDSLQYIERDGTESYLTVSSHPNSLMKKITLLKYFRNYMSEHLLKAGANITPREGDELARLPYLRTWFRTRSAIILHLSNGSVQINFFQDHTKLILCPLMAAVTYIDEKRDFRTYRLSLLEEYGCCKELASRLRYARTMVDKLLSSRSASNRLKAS
PI5P4Ka inh: qHTS for Inhibitors of phosphatidylinositol 5-phosphate 4-kinase (PI5P4K); PI5P4Kalpha enzyme, ADP-Glo luminescence, 60 min; hits give low values; actives 1.2% (n = 330,000); AID 652105, 2013; Phosphatidylinositol 5-phosphate 4-kinase type-2 alpha (Homo sapiens), P48426; max response, %; active = max response of -50% or lower; inconclusive = between -30% and -50%; inactive = -30% or higher; also: value at the top dose of about 77 µM; % is scaled to controls: 0 for no effect and ±100 for the full control effect
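PI5P4Kalpha ADP-Glo assay; 5 microM ATP final; 60 min RT reaction; HEPES pH 7.4/EGTA/CHAPS, 5% DMSO; controls lacking substrate or enzyme; luminescent end-point.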
HP1b binding inh: HTS for Inhibitors of HP1-beta Chromodomain Interactions with Methylated Histone Tails. Chromobox protein homolog 1 (Homo sapiens), P83916. AlphaScreen HP1-beta / biotin-H3K9me3 peptide binding. Potency, µM (highest dose often 114 µM), inactives show top-dose activity change, negative = inhibition, hits mostly inhibitors. actives 0.56% (n = 390,000); also: potency is read from the fitted curve at half-maximal effect; nearly all actives have a fitted effect of over 70% in size
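Compound inhibition of the preformed complex between 50 nM HP1-beta and 50 nM biotinylated H3K9me3 peptide was read by AlphaScreen. Buffer was PBS pH 7.4 with 0.01% Tween-20. Incubations ran 30 min at room temperature, with 10 ug/mL donor/acceptor beads.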
JMJD2A Tudor: qHTS Assay for Inhibitors of JMJD2A-Tudor Domain. Potency, µM (highest dose often 114 µM), without a hit: at the highest dose activity change, negative = inhibition, usual class: inhibitors. Lysine-specific demethylase 4A (Homo sapiens), O75164. AID 504339, 2011. AlphaScreen JMJD2A-Tudor / H3K4me3 peptide binding. actives 4.4% (n = 390,000); also: potency is read from the fitted curve at half-maximal effect; % is scaled to controls: 0 for no effect and ±100 for the full control effect; nearly all actives have a fitted effect of over 50% in size
KAT2A inh: qHTS Assay for Inhibitors of GCN5L2; Potency, µM (top dose mostly 58.9 µM), for the others: top-dose activity change, negative = inhibition, most hits filed as inhibitors; GCN5L2 HAT assay, ThioGlo1 CoA-SH fluorescence; Histone acetyltransferase KAT2A (Homo sapiens), Q92830; actives 0.21% (n = 390,000); AID 504327, 2011; also: potency is read from the fitted curve at half-maximal effect; % is scaled to controls: 0 for no effect and ±100 for the full control effect
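ThioGlo1-coupled HAT assay: 20nM GCN5L2, 70uM acetyl-CoA, 75uM H3(1-25) peptide, pH 7.5. Fluorescence read at 340/540nm at start and after 20 min at room temperature.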
Active calls of the source: *; u = inconclusive; x = not tested or not shown; ! = not active in a repeat; [ ] = remark or other dose. Shown are actives, neighbours in structure and some others; about 7% of the full set was active somewhere. Unless noted, calls follow the shape of the dose curve; as a rule, active = well fitted curve in the direction sought with a large enough effect; inconclusive = small, poorly fitted or top-dose-only effect, or another doubt; inactive = no such curve, though single readings can be large; an effect the other way counts as inactive or inconclusive.

SMILES | BAZ2B inh | PLK1 PBD block | PI5P4Ka inh | HP1b binding inh | JMJD2A Tudor | KAT2A inh
CCc1ccccc1-n1c(SCC(=O)N2CCCC2)nnc1-c1ccccn1 | 56µM* | -3% | 0 | 19% | u | -5%
Cc1cccc(C)c1Nc1c(-c2ccccn2)nc2ccccn12 | 25µM* | 4% | -2 | u | 45µM* | -14%
CC1(c2ccccc2)CC(C)(C)N2C(=O)/C(=C3\SC(=S)NC3=O)c3cccc1c32 (stereo not drawn) | u | 24µM* | -25 | 14µM* | 28µM* | -2%
Cc1ccccc1CN(C)C(=O)COC(=O)c1ccc2[nH]c(C)c(C)c2c1 | x | 5% | 14 | -25% | u | -14%
Cc1ccccc1OCC(=O)Nc1ccc(OCc2cc(=O)n3ccsc3n2)cc1 | 3% | x | x | 38% | 1% | -5%
CCCCN1C(=O)C(O)(c2c[nH]c3ccccc23)c2cc(Br)ccc21 (stereo not drawn) | u | x | x | -1% | -32% | -9%
Cc1ccc(NCc2cccn2-c2nnc(N3CCCCCC3)s2)cc1 | -8%[57.1 µM] | x | x | -16% | u | -2%
Cc1cc(C)n(-c2nnc3c4ccccc4n(C)c3n2)n1 | 11µM* | 3% | 0 | 41% | 79µM* | 0%
CCOC(=O)c1ccc(NC(=O)c2cccc(S(=O)(=O)N3CCN(C(C)=O)CC3)c2)cc1 | -1% | -8% | 2 | 9% | -3% | -6%
CCCn1c(=O)c2c(nc3n2CCN3c2ccc(C)cc2)n(C)c1=O | 4% | x | x | 56% | -1% | 0%
C/C=C/C=C\C(=O)Nc1cccc(C2=NOC3(C2)C[C@H](C(N)=O)N(C(=O)/C=C/C)C3)c1 (stereo partly drawn) | -4% | -27% | u | u | 79µM* | -13%
COc1ccc(Cl)cc1C(=O)Nc1nc(C)cc(C)n1 | 21% | -4% | -6 | 31% | -13% | -13%
Cc1cccc(C(=O)NC(=S)NNC(=O)c2cccs2)c1 | 11% | -11% | u | u | 25µM* | -6%
CCCCc1c(-c2ccc(F)cc2)ncn1CCc1ccccc1OC | x | 2% | 0 | x | x | x
Cc1ccc(Cn2c(Cc3ccccc3)nc3ccccc32)cc1 | 42% | 2% | 8 | 79% | 58% | -15%
O=C(COC(=O)CNC(=O)c1ccccc1)Nc1cc(C(F)(F)F)ccc1Cl | x | x | x | x | -14% | x
Cc1ccc([N+](=O)[O-])c(-c2n[nH]c(=S)n2-c2cccc(Cl)c2)c1 | -39% | -18% | -3 | 7% | u | 0%
Cc1ccc(NC(=O)C2C3CCCCC32)cc1[N+](=O)[O-] (stereo not drawn) | 20µM* | 3% | -4 | -8% | u | 1%
CCC(=O)Nc1ccc(Cl)c(NC(=O)c2ccc([N+](=O)[O-])cc2)c1 | 4% | 8.4µM* | -23 | 11% | u | -10%
Cc1ccc(CN2C3=NCCCN3c3ccccc32)cc1 | 5% | 24µM* | 5 | -8% | -27%[11.4 µM] | -1%
CC1(c2ccc(Cl)cc2)NC(=S)N2C1NC(=S)N2c1ccccc1 (stereo not drawn) | 50µM* | -22% | 0 | 27% | -30% | -20%
CC1CC1C(=O)OCC(=O)NCc1ccccc1 (stereo not drawn) | x | -2% | -5 | 17% | -14% | 0%
C/C(N)=C(/C#N)C(=O)CSc1nnc(Nc2cccc(C)c2)s1 | u | -9% | -50* | -5% | 79µM*! | -10%
COc1cc(C(=S)N2CCCC2)ccc1OS(=O)(=O)c1ccc(NC(C)=O)cc1 | 10% | -17% | -2 | 44% | -22% | -3%
N#CC(C#N)=c1ccc2c(c1)N1C3=C(CCCC3)CC3CCCCC31N=2 (stereo not drawn) | 1.8µM* | -10% | -10 | u | 45µM* | -3%
